SMILES strings stand for the structures. A number with no mark means an inactive call. Results filed as inconclusive are left out. Activity calls are given as the source filed them. Unless noted, the call rests on the fitted dose curve.

Assay [1] can be described thus: Nuclear factor erythroid 2-related factor 2/antioxidant responsive element (Nrf2/ARE) small molecule agonists: qHTS cell viability counter screen in human keratinocytes (AID 1919968; active means well fitted curve in the direction sought with a large enough effect in the repeat runs; an effect the other way counts as inactive or inconclusive; further: nearly all actives have a fitted effect of over 55% in size). The gist of the method: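 Viability counter-screen: KeratinoSens reporter cells, DMSO-delivered compounds, 23 h at 37 C, CellTiter-Fluor fluorescence.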
In general terms: In qHTS, concentration-response curves come from the screen itself.

A short description of assay [2]: Nuclear factor erythroid 2-related factor 2/antioxidant responsive element (Nrf2/ARE) small molecule agonists: luciferase reporter gene qHTS assay in human keratinocytes (AID 1919969). Further: nearly all actives have a fitted effect of over 35% in size. Further: potency means the concentration at half of the fitted maximal effect. Background: In a reporter assay the amount or activity of a reporter protein is the signal.
Assay [3] deals with Gonadotropin-releasing hormone receptor (Homo sapiens) (UniProt P30968). In words: Human gonadotropin-releasing hormone receptor (GnRHR) small molecule agonists, calcium flux assay in GnRHR-HEK293 cells (AID 1920063). Further: nearly all actives have a fitted effect of over 35% in size. In short, it runs like this:
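Tox21-format agonist screen using human GnRHR-expressing HEK293 cells and a fluorescent calcium dye; kinetic 3-min fluorescence reading after compound addition, 15-point concentration series run in triplicate.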
(In general: Calcium flux is commonly read through the fluorescence of an indicator in the cells.)

The target of assay [4] is KiSS-1 receptor (Homo sapiens) (UniProt Q969F8). In words: Human kisspeptin (KISS1R) small molecule agonists, calcium flux assay in KISS1R-HEK293 cells (AID 1920064; active means well fitted curve in the direction sought with a large enough effect in the repeat runs; an effect the other way counts as inactive or inconclusive). In short, it runs like this: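 Intracellular calcium mobilization in KISS1R-HEK293 cells was recorded by fluorescence (Ex/Em 480/540) for 3 min following compound addition to cells pre-loaded 1 h with calcium dye.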

A short description of assay [5]: G protein-coupled receptor (GPCR) small molecule agonists, calcium flux assay: HEK293 wild type cell line counter screen (AID 1920065). In short, it runs like this:
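In this agonist-mode screen, ATP is the positive control and DMSO the vehicle. Cells grow 18 h before a 1 h dye incubation at 37 C; signal is taken at Ex/Em 480/540 over 3 min.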

Assay [6] can be described thus: p53 small molecule agonists, cell-based qHTS assay with human liver microsomes (AID 1963577). The gist of the method: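 Fluorescence of the beta-lactamase reporter in p53RE-bla cells, detected with LiveBLAzer substrate (2 h, room temperature, dark), served as the read-out after 16 h compound exposure at 37 C with human liver microsomes and NADPH, each 0.5 mg/mL final.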

Assay [7] in a line: p53 small molecule agonists, cell-based qHTS assay with rat liver microsomes (AID 1963578). In short, it runs like this:
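Cells carrying a p53 response element–beta-lactamase reporter were plated and rested 5 h, then dosed with compound in DMSO plus rat liver microsomes and NADPH, each at 0.5 mg/mL final. After 16 h at 37 C, LiveBLAzer substrate was added for 2 h.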

Assay [8] can be described thus: p53 small molecule agonists, cell-based qHTS assay with human liver microsomes: qHTS cell viability counter screen (AID 1963579). Further: nearly all actives have a fitted effect of over 45% in size. In short, it runs like this:
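Cytotoxicity counter screen: p53RE-bla, 4,000 cells/well; 5 h settle, 37 C/5% CO2; cpd + HLM 0.5 mg/mL + NADPH 0.5 mg/mL (final); 16 h, 37 C; CellTiter-Glo, 30 min RT, luminescence.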

Assay [9] in a line: p53 small molecule agonists, cell-based qHTS assay with rat liver microsomes: qHTS cell viability counter screen (AID 1963580). Further: nearly all actives have a fitted effect of over 45% in size. In short, it runs like this: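 In HCT-116 cells carrying a p53 response element-bla reporter, compounds were metabolically activated in situ by rat liver microsomes with NADPH over 16 h. Cell ATP content then served as the cytotoxicity measure.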
The nature of assay [10]: p53 small molecule agonists, cell-based qHTS assay: qHTS cell viability counter screen (AID 1963581). Further: nearly all actives have a fitted effect of over 45% in size. In short, it runs like this:
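Compounds are pinned onto HCT-116 p53RE-bla cells and left 16 h at 37 C. Following the reporter FRET read, ATP is quantified by CellTiter-Glo luminescence after 30 min at room temperature.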

Assay [11] is described as follows: p53 small molecule agonists, cell-based qHTS assay (AID 1963582; active means well fitted activation curve with a large enough effect in the signal ratio in the repeat runs, not every such curve was filed as active; the % refers to the signal ratio). In short, it runs like this: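 Agonist activity was scored from beta-lactamase FRET fluorescence in p53RE-bla cells treated 16 h at 37 C with compounds in DMSO, substrate incubation being 2 h at room temperature.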
Assay [12] has as its target 5-hydroxytryptamine receptor 2A (Homo sapiens) (UniProt P28223). In words: 5-hydroxytryptamine receptor 2A (HTR2A) small molecule antagonists, cell-based qHTS assay (AID 1963586). Further: nearly all actives have a fitted effect of over 45% in size. The gist of the method: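 Antagonist-mode intracellular calcium assay: DOI (4 nM) added after 5 min compound pre-incubation at room temperature to dye-loaded HTR2A-CHO cells. Fluorescence followed for 3 min, sampled every second.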

Assay [13] shares this target. In words: 5-hydroxytryptamine receptor 2A (HTR2A) small molecule agonists, cell-based qHTS assay (AID 1963587). Further: nearly all actives have a fitted effect of over 30% in size. In short, it runs like this: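 HTR2A-CHO cells, plated 18 h at 37 C/5% CO2, dye-loaded 1 h at 37 C; compounds in DMSO added by pin tool (agonist mode). Intracellular calcium flux read as kinetic fluorescence on FDSS over 2 min at 1 s intervals.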
For assay [14], the target named is Muscarinic acetylcholine receptor M1 (Homo sapiens) (UniProt P11229). Kind of assay: Cholinergic receptor muscarinic 1 (CHRM1) small molecule antagonists, cell-based qHTS assay (AID 1963588). Further: nearly all actives have a fitted effect of over 40% in size. The gist of the method:
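CHRM1-CHO calcium-flux assay, antagonist mode. Cells were seeded 18 h, dye-loaded 1 h at 37 C and given compound for 5 min at RT, then acetylcholine was added at 50nM. FDSS fluorescence was read 3 min; 15 concentrations, three runs.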

The target is the same in assay [15]. Kind of assay: Cholinergic receptor muscarinic 1 (CHRM1) small molecule agonists, cell-based qHTS assay (AID 1963589). Further: nearly all actives have a fitted effect of over 35% in size. In short, it runs like this:
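Stable CHRM1-CHO cells (human receptor) were incubated 18 h, dye-loaded for 1 h at 37 C and exposed to test compounds for agonist activity, with calcium-dependent fluorescence followed kinetically.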

Assay [16] can be described thus: cAMP Responsive Elements (CRE) small molecule agonists, cell-based qHTS assay (AID 1963590). In short, it runs like this:
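FRET-based beta-lactamase readout (LiveBLAzer B/G, 2 h RT) quantified CRE activation in HEK 293T CRE-bla cells after 3 h treatment with DMSO-dissolved compounds.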

The nature of assay [17]: cAMP Responsive Elements (CRE) small molecule antagonists, cell-based qHTS assay (AID 1963591; active means well fitted inhibition curve with a large enough effect in the signal ratio in the repeat runs, not every such curve was filed as active; the % refers to the signal ratio). The gist of the method:
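qHTS in CRE-bla HEK 293T cells: compound in DMSO, then 0.25 uM NKH477 (final), 3 h at 37 °C/5% CO2; beta-lactamase FRET read-out after 2 h substrate incubation.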

In assay [18] the target is Beta-2 adrenergic receptor (Homo sapiens) (UniProt P07550). Kind of assay: Adrenergic beta2 receptor (ADRB2) small molecule antagonists, cell-based qHTS assay (AID 1963592). Further: nearly all actives have a fitted effect of over 50% in size. Further: potency means the concentration at half of the fitted maximal effect. In short, it runs like this: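 Cells (CHO, stable ADRB2 overexpression) incubated 18-20hr at 37C; compounds added from DMSO; agonist mix (1nM isoproterenol, 100uM IBMX, 25uM Ro-20-1724) added; 0.5hr RT; d2-cAMP and anti-cAMP-cryptate added; 1hr RT; 665/615 nm read.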

In assay [19] the target is D(2) dopamine receptor (Homo sapiens) (UniProt P14416). In words: Dopamine D2 receptor (DRD2) small molecule agonists, cell-based qHTS assay (AID 1963594). Further: nearly all actives have a fitted effect of over 35% in size. In short, it runs like this: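 HEK293 cells stably expressing DRD2 were cultured 24 h at 37 C, then given Ro20-1724 (0.1 mM final) and compounds for 10 min at room temperature. NKH477 (200nM) was then added for 30 min. cAMP was read by HTRF.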

For assay [20] the target is unchanged. In words: Dopamine D2 receptor (DRD2) small molecule antagonists, cell-based qHTS assay (AID 1963595; active means well fitted inhibition curve with a large enough effect in the signal ratio in the repeat runs, with a control signal flat; the % refers to the signal ratio). In short, it runs like this: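 Cells were plated and grown for 24 h at 37 °C. Ro20-1724 (0.1 mM final) went in first, then compound for 10 min. NKH477 (200 nM) with quinpirole (12 nM) followed for 30 min at RT, then HTRF detection reagents for 1 h.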

Beta-2 adrenergic receptor (Homo sapiens), sequence (P07550 whole entry, looked up): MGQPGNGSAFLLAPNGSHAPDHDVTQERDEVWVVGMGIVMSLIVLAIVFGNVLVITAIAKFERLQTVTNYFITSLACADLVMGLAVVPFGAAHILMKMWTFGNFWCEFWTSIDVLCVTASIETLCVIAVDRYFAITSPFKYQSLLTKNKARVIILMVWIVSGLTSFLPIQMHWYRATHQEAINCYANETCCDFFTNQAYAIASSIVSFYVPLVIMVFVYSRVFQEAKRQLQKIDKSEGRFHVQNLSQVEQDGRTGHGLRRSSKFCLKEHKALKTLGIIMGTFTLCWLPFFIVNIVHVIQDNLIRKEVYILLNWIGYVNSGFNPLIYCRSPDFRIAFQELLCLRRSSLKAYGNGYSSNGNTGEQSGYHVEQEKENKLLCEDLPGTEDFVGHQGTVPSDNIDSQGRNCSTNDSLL
Muscarinic acetylcholine receptor M1 (Homo sapiens), sequence (P11229 whole entry, looked up): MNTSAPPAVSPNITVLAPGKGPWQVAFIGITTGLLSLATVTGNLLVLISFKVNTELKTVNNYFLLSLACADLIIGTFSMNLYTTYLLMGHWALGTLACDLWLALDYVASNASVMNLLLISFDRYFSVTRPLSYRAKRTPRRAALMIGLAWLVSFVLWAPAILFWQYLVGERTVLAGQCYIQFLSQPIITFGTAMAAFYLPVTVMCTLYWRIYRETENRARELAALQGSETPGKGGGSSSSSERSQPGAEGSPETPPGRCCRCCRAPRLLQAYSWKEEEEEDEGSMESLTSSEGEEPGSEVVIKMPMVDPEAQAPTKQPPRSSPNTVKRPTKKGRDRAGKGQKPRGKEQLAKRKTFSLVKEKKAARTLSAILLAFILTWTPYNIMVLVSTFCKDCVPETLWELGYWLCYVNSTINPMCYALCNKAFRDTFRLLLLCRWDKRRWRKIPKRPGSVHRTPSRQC
D(2) dopamine receptor (Homo sapiens), sequence (P14416 whole entry, looked up): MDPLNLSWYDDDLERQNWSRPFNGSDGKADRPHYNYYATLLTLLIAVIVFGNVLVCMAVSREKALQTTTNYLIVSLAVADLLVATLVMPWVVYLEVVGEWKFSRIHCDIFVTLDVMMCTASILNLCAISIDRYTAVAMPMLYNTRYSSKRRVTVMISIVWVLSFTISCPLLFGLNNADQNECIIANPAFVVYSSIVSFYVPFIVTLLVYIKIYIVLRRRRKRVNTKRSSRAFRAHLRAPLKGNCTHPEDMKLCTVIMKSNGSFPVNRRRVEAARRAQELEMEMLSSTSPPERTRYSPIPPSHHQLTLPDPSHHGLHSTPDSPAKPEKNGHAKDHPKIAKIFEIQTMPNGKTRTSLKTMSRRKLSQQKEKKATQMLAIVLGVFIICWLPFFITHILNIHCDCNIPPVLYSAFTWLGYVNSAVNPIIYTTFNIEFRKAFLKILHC
5-hydroxytryptamine receptor 2A (Homo sapiens), sequence (P28223 whole entry, looked up): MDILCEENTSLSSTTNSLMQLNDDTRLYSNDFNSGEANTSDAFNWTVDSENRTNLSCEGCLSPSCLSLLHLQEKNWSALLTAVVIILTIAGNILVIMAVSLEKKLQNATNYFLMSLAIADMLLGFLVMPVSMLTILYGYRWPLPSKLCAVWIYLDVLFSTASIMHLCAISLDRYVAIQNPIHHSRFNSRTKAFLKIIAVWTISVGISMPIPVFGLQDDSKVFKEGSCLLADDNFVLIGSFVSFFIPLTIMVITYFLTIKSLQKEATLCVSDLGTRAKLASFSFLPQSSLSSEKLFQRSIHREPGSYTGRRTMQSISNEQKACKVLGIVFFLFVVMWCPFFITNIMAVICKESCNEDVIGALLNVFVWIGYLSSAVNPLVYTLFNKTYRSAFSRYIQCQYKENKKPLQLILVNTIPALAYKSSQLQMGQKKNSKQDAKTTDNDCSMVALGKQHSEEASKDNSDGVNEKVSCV
KiSS-1 receptor (Homo sapiens), sequence (Q969F8 whole entry, looked up): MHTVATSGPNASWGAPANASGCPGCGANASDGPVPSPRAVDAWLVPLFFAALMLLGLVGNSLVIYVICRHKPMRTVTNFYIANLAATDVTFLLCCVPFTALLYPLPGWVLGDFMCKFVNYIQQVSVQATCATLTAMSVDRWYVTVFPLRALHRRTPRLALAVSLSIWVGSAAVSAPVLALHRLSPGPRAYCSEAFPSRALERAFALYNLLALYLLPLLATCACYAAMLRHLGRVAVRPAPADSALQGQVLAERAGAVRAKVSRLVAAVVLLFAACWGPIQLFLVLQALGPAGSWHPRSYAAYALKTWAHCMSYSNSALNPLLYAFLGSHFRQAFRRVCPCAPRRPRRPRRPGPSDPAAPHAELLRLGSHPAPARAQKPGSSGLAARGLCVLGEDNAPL
Gonadotropin-releasing hormone receptor (Homo sapiens), sequence (P30968 whole entry, looked up): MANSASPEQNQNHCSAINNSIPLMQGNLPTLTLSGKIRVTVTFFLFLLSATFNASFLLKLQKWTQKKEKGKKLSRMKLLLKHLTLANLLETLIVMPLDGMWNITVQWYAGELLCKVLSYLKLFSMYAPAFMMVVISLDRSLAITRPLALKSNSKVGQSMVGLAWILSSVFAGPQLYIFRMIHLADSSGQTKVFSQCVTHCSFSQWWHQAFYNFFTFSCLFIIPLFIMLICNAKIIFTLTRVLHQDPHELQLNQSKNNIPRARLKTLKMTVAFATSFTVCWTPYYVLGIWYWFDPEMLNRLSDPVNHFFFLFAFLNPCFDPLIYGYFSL

`CCc1cccc(CC)c1NC(=O)CN(CC(=O)O)CC(=O)O`: the Potency result in assay [1], in [2], in assay [3], in assay [6], in [7] and in [8] was “inactive” in each case. The Potency entry in assay [9], in assay [10], in [11], in assay [12], in [13] and in assay [14] was “inactive” throughout. Also, the Potency result in [15], in assay [16], in assay [17], in [18], in [19] and in assay [20] was “inactive” in each case. Moreover, the outcome in assay [4] and in assay [5] was inactive.
For the compound `COc1ccccc1N1CCN(CC(O)COc2cc(OC)c(OC)c(OC)c2)CC1` (stereo not given), the Potency result in [1], in assay [2], in [3], in [6], in assay [7] and in assay [8] was “inactive” throughout. In addition, the Potency result in assay [9], in assay [10], in assay [11], in assay [12], in [13] and in assay [14] was “inactive” throughout. Further, the Potency entry in [15], in assay [16], in assay [17], in assay [18] and in [20] was “inactive” each time. Also, the result in assay [4] and in [5] was inactive.
Regarding `CN1C(C)(C)CCCC1(C)C`, the Potency entry in [1], in assay [2], in assay [3], in assay [6], in assay [7] and in [8] was “inactive” throughout. Moreover, the Potency entry in assay [9], in assay [10], in assay [11], in assay [12], in assay [13] and in [14] was “inactive” throughout. Besides, the Potency entry in assay [15], in assay [16], in [17], in assay [18] and in assay [20] was “inactive” each time. Also, the result in assay [4] and in [5] was inactive.
In the case of `C=CC(C)(CCC=C(C)C)OC(=O)C(C)C` (stereo not given), the Potency entry in assay [1], in [2], in assay [3], in [6], in [7] and in assay [8] was “inactive” each time. Moreover, the Potency result in assay [9], in [10], in assay [11], in [12], in [13] and in assay [14] was “inactive” throughout. For the same compound, the Potency result in assay [15], in [16], in assay [17], in assay [18] and in [20] was “inactive” each time. Further, the outcome in [4] and in [5] was inactive.
As for `Cc1ccc2cccnc2c1`, the Potency result in assay [1], in assay [2], in assay [3], in assay [6], in [7] and in assay [8] was “inactive” throughout. In addition, the Potency entry in assay [9], in [10], in assay [11], in assay [12], in assay [13] and in [14] was “inactive” in each case. In addition, the Potency result in assay [15], in [16], in assay [18], in assay [19] and in assay [20] was “inactive” each time. The result in assay [4] and in [5] was inactive.
Regarding `COc1cc2c(cc1OC)C(=O)C(CC1CCN(Cc3ccccc3)CC1)C2` (stereo not given), the Potency result in assay [1], in assay [2], in [3], in assay [6], in [7] and in assay [8] was “inactive” throughout. In addition, the Potency result in assay [9], in assay [10], in [11], in assay [12], in assay [13] and in [14] was “inactive” in each case. Further, the Potency result in [15], in [16] and in assay [19] was “inactive” in each case. In addition, the result in [4] and in assay [5] was inactive. Moreover, the Potency in assay [18] was 18.8 µM (active).
On to `CC/C=C\CC/C=C/C(OCC)OCC`, for which the Potency result in [1], in [3], in [6], in assay [7], in assay [8] and in assay [9] was “inactive” in each case. Further, the Potency entry in [10], in assay [11], in [12], in assay [13], in assay [14] and in [15] was “inactive” in each case. Also, the Potency entry in assay [16], in assay [18] and in assay [20] was “inactive” each time. Moreover, the Potency in [2] is 61.1 µM (active). The result in assay [4] and in assay [5] was inactive.
For `CC(C)=CCOC(=O)c1ccccc1`, the Potency entry in [1], in [2], in assay [3], in assay [6], in assay [7] and in assay [8] was “inactive” in each case. The Potency entry in assay [9], in assay [10], in assay [11], in assay [12], in assay [13] and in assay [14] was “inactive” in each case. For the same compound, the Potency result in [15], in assay [16], in assay [18], in assay [19] and in assay [20] was “inactive” in each case. In addition, the result in assay [4] and in assay [5] was inactive.
As to `Nc1ccc(NC(=O)c2ccc(N)cc2)cc1`, the Potency result in assay [1], in assay [2], in assay [3], in [6], in assay [7] and in assay [8] was “inactive” in each case. The Potency result in assay [9], in assay [10], in assay [11], in assay [12], in assay [13] and in assay [14] was “inactive” in each case. For the same compound, the Potency result in [15], in [16], in [17], in [19] and in assay [20] was “inactive” each time. Besides, the result in assay [4] and in assay [5] was inactive.

For the origin of these results see PubChem BioAssay (Tox21).
